# Test results: PubChem BioAssay (NCATS)
# Inconclusive results are not listed. Where a call stands in place of a potency, no number is given. Unmarked numbers belong to inactive results. The source made the active and inactive calls. Calls come from the whole dose curve; as a rule, active = well fitted inhibition curve with a large enough effect; inconclusive = small, poorly fitted or top-dose-only effect; inactive = flat fitted curve, though single readings scatter.
# Biological target: Ubiquitin carboxyl-terminal hydrolase 1 (Homo sapiens) (UniProt O94782)
# Assay: Inhibitors of USP1/UAF1: Pilot qHTS (AID 504865);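 note: rhodamine fluorescence freed from ubiquitin-rhodamine substrate followed over time; top concentration of the series differs between compounds; nearly all actives have a fitted effect of over 35% in size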
# Settings: purified USP1/UAF1, Ub-rhodamine cleavage fluorescence; series mostly up to 114 µM; activity change, negative = inhibition: at the top concentration
# Procedure, shortened: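 USP1/UAF1 complex (1nM) preincubated with compound 15 min at room temperature, then Ub-Rho substrate (150nM final) added. Fluorescence read kinetically at 480/540 nm, 6 reads every 60 seconds. Buffer: 50mM HEPES pH 7.8, 0.5mM EDTA, 0.1 mg/ml BSA, 1mM TCEP, 0.01% Tween-20.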
# Sequence of Ubiquitin carboxyl-terminal hydrolase 1 (Homo sapiens) (O94782 whole entry, looked up): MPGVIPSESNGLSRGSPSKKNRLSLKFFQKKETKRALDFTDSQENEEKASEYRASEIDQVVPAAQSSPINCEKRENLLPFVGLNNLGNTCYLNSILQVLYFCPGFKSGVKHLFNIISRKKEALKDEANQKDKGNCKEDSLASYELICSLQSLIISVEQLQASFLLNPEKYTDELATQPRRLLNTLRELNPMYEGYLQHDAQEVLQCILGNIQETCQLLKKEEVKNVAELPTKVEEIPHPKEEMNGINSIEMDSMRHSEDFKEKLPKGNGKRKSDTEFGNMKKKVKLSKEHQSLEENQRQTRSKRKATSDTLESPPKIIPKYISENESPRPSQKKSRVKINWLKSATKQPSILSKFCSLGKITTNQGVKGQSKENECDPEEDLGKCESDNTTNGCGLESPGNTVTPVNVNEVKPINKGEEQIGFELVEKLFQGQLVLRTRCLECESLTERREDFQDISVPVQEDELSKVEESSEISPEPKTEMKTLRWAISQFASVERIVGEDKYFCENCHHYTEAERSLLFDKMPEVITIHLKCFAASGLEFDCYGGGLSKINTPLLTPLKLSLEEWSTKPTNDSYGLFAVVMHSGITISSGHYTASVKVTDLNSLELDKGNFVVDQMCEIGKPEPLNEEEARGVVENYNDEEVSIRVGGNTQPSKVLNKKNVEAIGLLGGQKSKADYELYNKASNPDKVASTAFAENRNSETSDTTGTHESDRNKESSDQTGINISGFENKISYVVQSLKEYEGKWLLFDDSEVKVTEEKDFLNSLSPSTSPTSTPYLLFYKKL
SMILES,"activity change, negative = inhibition",Potency
COCCc1ccc(OCC(O)CNC(C)C)cc1 (stereo unspecified),5.58%,–
NC(=O)N1c2ccccc2C=Cc2ccccc21,–,inactive
CCCCCN(CCCCC)C(=O)C(CCC(=O)O)NC(=O)c1ccc(Cl)c(Cl)c1 (stereo unspecified),–,inactive
NC(N)=NC(=O)Cc1c(Cl)cccc1Cl,–,inactive
CN(C)CC[C@@H](c1ccc(Br)cc1)c1ccccn1,–,inactive
CNCCC(Oc1ccccc1OC)c1ccccc1 (stereo unspecified),–,inactive
C[N+](C)(C)CCOC(=O)CCC(=O)OCC[N+](C)(C)C,–,inactive
NC(N)=N/N=C/c1c(Cl)cccc1Cl,–,inactive
C[N+](C)(C)CCCCCCCCCC[N+](C)(C)C,–,inactive
COc1ccc(CN(CCN(C)C)c2ccccn2)cc1,–,inactive
CC[N+](C)(C)c1cccc(O)c1,–,inactive
c1cnc(N2CCN(Cc3ccc4c(c3)OCO4)CC2)nc1,–,inactive
CCN1CCc2nc(N)oc2CC1,–,inactive
O=C(O)CN(CCN(CC(=O)O)CC(=O)O)CCN(CC(=O)O)CC(=O)O,–,inactive
CC(C)COCC(CN(Cc1ccccc1)c1ccccc1)N1CCCC1 (stereo unspecified),–,inactive
CCCCNc1c(C(=O)OCC)c(C)nc2c1cnn2CC,-2.29% [at 54.9 µM],–

SMILES,"activity change, negative = inhibition",Potency
CC(C)NNC(=O)c1ccncc1,–,inactive
O=C(CCCN1CCC(O)(c2cccc(C(F)(F)F)c2)CC1)c1ccc(F)cc1,1.77%,–
CC1=NS(=O)(=O)c2cc(Cl)ccc2N1,–,inactive
Cc1nc2c([nH]1)c(=O)n(C)c(=O)n2Cc1ccco1,-6.51%,–
COC(=O)[C@@H](N)Cc1ccc(O)c(O)c1,–,inactive
C[C@]12C=CC(=O)C=C1CC[C@H]1[C@@H]3C[C@@H](O)[C@](O)(C(=O)CO)[C@@]3(C)C[C@H](O)[C@@]12F,-4.75%,–
Nc1c2c(nc3ccccc13)CCCC2O (stereo unspecified),–,inactive
CN(C(=O)CCCOc1ccc2[nH]c(=O)ccc2c1)C1CCCCC1,–,inactive
CC(=O)Nc1nnc(S(N)(=O)=O)s1,–,inactive
CC(N=C(NC#N)Nc1ccncc1)C(C)(C)C (stereo unspecified),–,inactive
c1ccc2c(c1)CCCC2C1=NCCN1 (stereo unspecified),–,inactive
CC(=O)OC(C)C[N+](C)(C)C (stereo unspecified),–,inactive
Cc1ccc(=O)n(-c2ccccc2)c1,–,inactive
OC(CCN1CCCCC1)(c1ccccc1)C1CCCCC1 (stereo unspecified),–,inactive
CCN(CC)CCNC(=O)c1cc(S(C)(=O)=O)ccc1OC,–,inactive
